An excerpt weighted towards active compounds, which were near 8% of everything screened.
HT1080 IDH1KD tx = qHTS for induction of synthetic lethality in tumor cells producing 2HG: qHTS for the HT-1080-IDH1KD cell line; HT-1080 IDH1 knockdown viability, ATP luminescence, 48 h; Potency, µM (titrated, usually from 46.1 µM), hits mostly cytotoxic; 360,000 tested, 2% active; AID 686971, 2013
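Using the IDH1-knockdown HT-1080 line run in the same batch and compound series as the NT line, viability after 48 h at 37 °C was determined by CellTiter-Glo luminescence and expressed as % activity.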
SW480 rerep = A quantitative high throughput screen for small molecules that induce DNA re-replication in SW480 colon adenocarcinoma cells; Potency, µM (series often up to 46.1 µM), most hits filed as activators; 340,000 tested, 1.8% active; AID 624297, 2012; SW480 DNA re-replication, Hoechst DNA content imaging, 48 h; note: nearly all actives have a fitted effect of over 55% in size
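Hoechst fluorescence of nuclei (405 nm excitation, 500-530 nm emission) measured by plate-scanning imager after 48 hr compound exposure at 37 C; re-replication scored as increased number of nuclei with elevated intensity.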
KB-V1 MDR tox = qHTS assay for MDR1-selective chemotherapeutics: Primary screen using the drug-selected MDR subline cells KB-V1; Potency, µM (doses to about 46.1 µM), actives largely listed as cytotoxic; 400,000 tested, 3.4% active; KB-V1 MDR cells viability, CellTiter-Glo, 72 h; AID 1347076, 2019; note: nearly all actives have a fitted effect of over 60% in size
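KB-V1, DMEM (no phenol red) + 10% FBS; cpd pin-transferred, titration series; 72 h, 37 degrees C; CellTiter-Glo, luminescence. Data normalized, curve-fit.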
HT1080NT lethal = qHTS for induction of synthetic lethality in tumor cells producing 2HG: qHTS for the HT-1080-NT fibrosarcoma cell line; AID 686970, 2013; Potency, µM (top dose mostly 46.1 µM), usual class: cytotoxic; 360,000 tested, 1.6% active; HT-1080-NT fibrosarcoma viability, CellTiter-Glo ATP luminescence, 48 h;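 note: NT is the 2HG producing partner of a matched IDH1 knockdown line; nearly all actives have a fitted effect of over 55% in size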
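Compounds were tested in concentration-response format on HT-1080-NT cells for 48 hours at 37 degrees C. Cell viability came from CellTiter-Glo luminescence; curves were classified by r2, response magnitude and activity.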
KB-3-1 tox = qHTS assay for MDR1-selective chemotherapeutics: Primary screen using the parental adenocarcinoma cell KB-3-1; KB-3-1 viability, CellTiter-Glo ATP luminescence, 72 h; AID 1347075, 2019; Potency, µM (top dose mostly 46.1 µM), most hits filed as cytotoxic; 400,000 tested, 1.4% active; note: nearly all actives have a fitted effect of over 60% in size
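72 h, 37 °C compound treatment of KB-3-1 parental cells; CellTiter-Glo added, 10 min, luminescence read. Data corrected against DMSO-only plates and normalized before curve fitting.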
MCF10A rerep = A quantitative high throughput screen for small molecules that induce DNA re-replication in MCF 10a normal breast cells; MCF 10A DNA re-replication, Hoechst nuclear intensity, 48 h; Potency, µM (top dose mostly 46.1 µM), most hits filed as activators; 350,000 tested, 2.9% active; note: nearly all actives have a fitted effect of over 50% in size
Numbers stand for hits; - = inactive; ? = inconclusive; . = no result shown; ! = a repeat was not active. Calls come from the whole dose curve; as a rule, active = well fitted curve in the direction sought with a large enough effect; inconclusive = small, poorly fitted or top-dose-only effect, or another doubt; inactive = no such curve, though single readings can be large; an effect the other way counts as inactive or inconclusive.

SMILES	HT1080 IDH1KD tx	SW480 rerep	KB-V1 MDR tox	HT1080NT lethal	KB-3-1 tox	MCF10A rerep
Cc1csc(NC(=O)CCNC(=O)c2ccc([N+](=O)[O-])cc2)n1	-	-	-	-	-	-
C=C(C(=O)c1ccccc1)C(NC(C)(C)C)c1ccccc1 (stereo not given)	5.8µM	2.91µM	?	6.51µM	3.66µM	1.84µM
C=CCN1C(=O)/C(=C\c2ccc(Cl)cc2)N=C1SCC(=O)NCCC	-	-	?	-	-	-
CC1=CC(C)(C)Nc2ccc(OC(=O)CN3C(=O)CCC3=O)cc21	2.5µM	4.1µM	?	?	-	-
Cc1cc(C)cc(N(C(=O)Cn2nnc(-c3ccccc3)n2)C(C(=O)NC2CCCCC2)c2ccccn2)c1 (stereo not given)	-	-	?	-	-	-
CCOC(=O)n1c(=O)n(Cc2ccc(OC)cc2)c2ccccc21	?	?	?	15µM	16µM	-
Cc1c(NC(=O)c2ccc(Br)s2)c(=O)n(-c2ccccc2)n1C	-	-	?	-	-	-
CCC(C)Cn1c(/C=C/c2ccccc2)nc2ccccc21 (stereo not given)	.	.	?	.	-	.
CN(CC(=O)Nc1cccc(F)c1)C(=O)c1cn(-c2ccccc2)nc1-c1ccc(Cl)cc1	?	-	-	21µM	-	?
CN1CCN(/N=C/c2c3ccccc3c(Cl)c3ccccc23)CC1	21µM	?	?	23µM	-	?
CCOc1ccc(C(=S)NC2CCCCC2)cc1OC	-	-	16.4µM	-	-	?
CCOc1ccc(-n2c(C)cc(C(=O)CCl)c2C)cc1	8.2µM	9.2µM	?	7.3µM	4.6µM	12µM
O=C1NC(Cc2ccc(O)cc2)c2nc3cc(Cl)ccc3c(=O)n2-c2cc3ccccc3cc21 (stereo not given)	16µM	.	?	23µM	?	.
COc1ccc(C(=O)CSc2nnc(-c3ccco3)n2C)cc1	-	-	-	-	-	-
CCN(Cc1ccccc1)C(=O)c1ccc2c(=O)n3c(nc2c1)CCC3	-	-	10µM	-	-	-
Cc1cc(=O)oc2cc(OCC3CC(c4ccc(Br)cc4)=NO3)ccc12 (stereo not given)	-	?	21µM	-	?	9.2µM
Cc1ccc2[nH]c3c(c2c1)SC(C)(C)CC3=O	-	?	-	-	-	18µM
O=C(CN1C(=O)c2ccccc2S1(=O)=O)Nc1ccccc1C(=O)NCc1ccco1	-	-	-	-	-	-
Cc1cccc(Sc2c([N+](=O)[O-])ncn2C)c1	-	-	-	-	-	?
Cc1ccc(-c2nc3sc(CCNC(=O)c4ccc(Br)o4)c(C)n3n2)cc1	.	.	-	.	-	.
CCc1ncc(CN2CCCC(C(=O)Nc3cccc(-c4ccc(F)cc4)c3)C2)cn1 (stereo not given)	-	-	?	-	-	-
COc1ccc(-c2cc(C)no2)cc1S(=O)(=O)NCc1cccc(C)c1	?	?	?	18.4µM	?	?
C[C@H](CO)N1C[C@H](C)[C@@H](CN(C)S(C)(=O)=O)Oc2ccc(NC(=O)Nc3ccccc3)cc2C1=O	-	-	-	-	-	-
CC1=C(c2ccc(C)c(C)c2)S(=O)(=O)N(Cc2ccc(C(=O)NCc3cccc(C)c3)cc2)C1=O	.	.	-	.	-	.
Cc1cc2cc(CCNC(=O)c3ccc(C)c([N+](=O)[O-])c3)c(=O)[nH]c2cc1C	-	-	6.5µM	-	-	?
SMILES	HT1080 IDH1KD tx	SW480 rerep	KB-V1 MDR tox	HT1080NT lethal	KB-3-1 tox	MCF10A rerep
CC(=O)C1=C(C)NC(SCc2cccc([N+](=O)[O-])c2)=C(C#N)C1c1ccco1 (stereo not given)	-	?	10µM	-	-	-
CCN(CC)c1ccc(-c2nn3c(-c4cccnc4)nnc3s2)cc1	-	21µM	7.3µM	-	21µM	5.2µM
O=C(NCCc1ccccc1)C(c1cccs1)N(C(=O)CCl)c1ccc(Cl)cc1 (stereo not given)	1.64µM	10µM	?	3.66µM	?	11.6µM
Cc1noc(C)c1-c1nc(CS(=O)(=O)c2ccc(F)cc2)no1	-	-	-	-	-	-
COc1cc(CN(C(=S)NCC(=O)O)C2CCCC2)cc(OC)c1OC	-	-	-	-	-	-
Cc1cccc(NC(=O)Cn2c(=O)ccc3cc(S(=O)(=O)N4CCCC4)ccc32)c1C	.	.	-	.	-	.
C=C1CCC[C@]2(C)C[C@H]3OC(=O)C(CN4CCOCC4)[C@H]3C[C@@H]12 (stereo not given in full)	-	?	-	-	-	-
Cc1ccc(CNCc2c(C(=O)O)n(Cc3ccc(C)cc3)c3cc(C)ccc23)cc1	.	.	-	.	-	.
COc1ccc(-c2csc(NC(=O)c3c(OC)cccc3OC)n2)cc1	-	-	-	-	-	?
COc1ccccc1NC(=O)C1CCCN(C(=O)NCc2ccccc2)C1 (stereo not given)	-	-	-	-	-	-
O=C(Nc1ccccc1N1CCCCC1)c1ccc(OC(F)F)cc1	-	-	-	-	-	13µM
COc1cc(CC(=O)OCC(=O)c2ccc3c(c2)OCCO3)cc(OC)c1OC	1.5µM	3.3µM	0.73µM	1.6µM	1µM	1.3µM
O=C(O)CC(Cc1ccccc1)c1ccc2c(c1)OCO2 (stereo not given)	-	-	?	-	?	-
Cc1ccc(S(=O)(=O)N2CCN(CC(O)c3ccccc3)CC2)cc1C (stereo not given)	-	-	?	-	-	-
CC(C)CC(NC(N)=O)C(=O)OCC(=O)Nc1ccc(OC(F)F)cc1 (stereo not given)	-	-	-	-	-	-
O=C(COC(=O)c1ccccc1C(=O)c1ccc(Cl)c([N+](=O)[O-])c1)NC1CC1	4.6µM	?	-	6.5µM	8.2µM	3.3µM
COc1ccc(-n2c(CCC(=O)O)ccc2-c2ccccc2)cc1	-	-	-	-	-	-
C(=N\n1cnnc1)/c1cccc2ccccc12	-	-	10µM	-	?	-
CC1Cc2ccccc2N1C(=S)Nc1ccc(S(N)(=O)=O)cc1 (stereo not given)	-	-	18.4µM	-	?	-
CCN(CC(=O)Nc1cc(Cl)ccc1C)C(=O)CSCc1c(C)noc1C	-	6.5µM	-	-	-	-
Cc1ccc(S(=O)(=O)N(C)c2ccc(C(=O)N3CCN(Cc4ccc5c(c4)OCO5)CC3)cc2)cc1	?	-	1.64µM	?	11.6µM	?

Screening results: PubChem BioAssay, National Center for Advancing Translational Sciences (NCATS)
